Test results taken from PubChem BioAssay AID1159580 (chemical genetic matrix, 2015).
“And” between values parts separate entries of the source, which are not always exact repeats. Equal entries are not always repeated. In all, about 5,500 compounds went through this assay and about 2,000 (36%) were called active. About 18% were inconclusive and are not listed. Rule as the data show it: active = normalized growth mostly below about 0.91 (no sharp cut-off); inconclusive = no clear call, values can overlap the other calls; inactive = mostly above about 0.92. Some of the results follow.

Assay: chemical genetic growth profiling, strain panel (AID 1159580);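 also: tested at 20 µM; growth read once vehicle control cultures reached saturation at 30 °C; 1 = growth at the plate median or of vehicle wells; lower values mean less growth of the strain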
Conditions: S. cerevisiae deletion strains, growth OD

Measured: normalized growth

COC(=O)C[C@H]1C(C)(C)[C@@H](OC(C)=O)[C@@H]2CC3=C4CC(=O)O[C@@H](c5ccoc5)[C@]4(C)CCC3[C@@]1(C)C2=O (stereo partly specified)
inactive: locus YAL021C, strain ccr4, stronger effect = lower value 1.04 | locus YAL026C, strain drs2, stronger effect = lower value 0.998 | locus YAL030W, strain snc1, stronger effect = lower value 0.996 | locus YBL061C, strain skt5, stronger effect = lower value 0.991 | locus YBR009C, strain hhf1, stronger effect = lower value 1 | locus YBR021W, strain FUR4, stronger effect = lower value 1.01 | locus YBR023C, strain chs3, stronger effect = lower value 1 | locus YBR171W, strain sec66, stronger effect = lower value 0.996 | locus YBR229C, strain ROT2, stronger effect = lower value 0.997 | locus YBR231C, strain swc5, stronger effect = lower value 0.971 | locus YBR279W, strain paf1, stronger effect = lower value 0.999 | locus YCL011C, strain gbp2, stronger effect = lower value 1.01 | locus YCL016C, strain dcc1, stronger effect = lower value 1.01 | locus YCL029C, strain bik1, stronger effect = lower value 0.998 | locus YCL061C, strain MRC1, stronger effect = lower value 0.999 | locus YCL069W, strain vba3, stronger effect = lower value 0.984 | locus YCR088W, strain abp1, stronger effect = lower value 0.995 | locus YDL005C, strain med2, stronger effect = lower value 0.991 | locus YDL035C, strain GPR1, stronger effect = lower value 0.986 | locus YDL040C, strain nat1, stronger effect = lower value 0.995 | locus YDL074C, strain BRE1, stronger effect = lower value 0.996 | locus YDL101C, strain DUN1, stronger effect = lower value 1.02 | locus YDL185W, strain tfp1, stronger effect = lower value 1.01 | locus YDL192W, strain arf1, stronger effect = lower value 0.998 | locus YDR001C, strain nth1, stronger effect = lower value 0.997 | locus YDR069C, strain doa4, stronger effect = lower value 0.982 | locus YDR101C, strain arx1, stronger effect = lower value 0.976 | locus YDR137W, strain rgp1, stronger effect = lower value 0.997 | locus YDR159W, strain sac3, stronger effect = lower value 0.962 | locus YDR162C, strain NBP2, stronger effect = lower value 0.983 | locus YDR195W, strain ref2 0.938 | locus YDR297W, strain sur2, stronger effect = lower value 0.983 | locus YDR318W, strain mcm21, stronger effect = lower value 0.998 | locus YDR334W, strain swr1, stronger effect = lower value 0.99 | locus YDR335W, strain msn5, stronger effect = lower value 1 | locus YDR388W, stronger effect = lower value 1.01 | locus YDR392W, strain spt3, stronger effect = lower value 0.963 | locus YDR502C, strain sam2, stronger effect = lower value 1 | locus YEL003W, strain gim4, stronger effect = lower value 0.978 | locus YEL037C, strain rad23, stronger effect = lower value 0.989 | locus YEL061C, strain CIN8 (second series), stronger effect = lower value 0.99 | locus YER015W, strain faa2, stronger effect = lower value 1 | locus YER016W, strain bim1, stronger effect = lower value 0.995 | locus YER110C, stronger effect = lower value 1 | locus YER111C, strain swi4, stronger effect = lower value 1 | locus YER155C, strain BEM2 (second series), stronger effect = lower value 1.01 | locus YER155C, strain BEM2, stronger effect = lower value 0.997 | locus YER167W, strain BCK2, stronger effect = lower value 0.998 | locus YFR010W, strain ubp6, stronger effect = lower value 0.976 | locus YGL078C, strain dbp3, stronger effect = lower value 1.01 | locus YGL086W, strain mad1, stronger effect = lower value 1.01 | locus YGL167C, strain pmr1, stronger effect = lower value 1.01 | locus YGL173C, strain kem1, stronger effect = lower value 0.989 | locus YGL227W, strain vid30, stronger effect = lower value 0.993 | locus YGL240W, strain doc1, stronger effect = lower value 1 | locus YGL248W, strain PDE1, stronger effect = lower value 1 | locus YGL253W, strain hxk2, stronger effect = lower value 0.913 | locus YGR078C, strain PAC10, stronger effect = lower value 1.01 | locus YGR135W, strain pre9, stronger effect = lower value 1.02 | locus YGR252W, strain gcn5, stronger effect = lower value 1.01 | locus YHR013C, strain ard1, stronger effect = lower value 1.01 | locus YHR027C, strain rpn1, stronger effect = lower value 1 | locus YHR030C, strain SLT2, stronger effect = lower value 1 and 0.993 | locus YHR079C, strain IRE1 (second series), stronger effect = lower value 0.996 | locus YHR079C, strain IRE1, stronger effect = lower value 0.992 | locus YHR094C, strain hxt1, stronger effect = lower value 1 | locus YHR129C, strain ARP1, stronger effect = lower value 1.01 | locus YHR142W, strain chs7, stronger effect = lower value 0.988 | locus YHR200W, strain rpn10, stronger effect = lower value 1.01 | locus YIL066C, strain RNR3, stronger effect = lower value 1.01 | locus YIL073C, strain SPO22, stronger effect = lower value 1.02 | locus YIL125W, strain kgd1, stronger effect = lower value 0.993 | locus YIR030C, strain dcg1, stronger effect = lower value 1 | locus YJL092W, strain hpr5, stronger effect = lower value 0.996 | locus YJL095W, strain BCK1 (second series), stronger effect = lower value 1.01 | locus YJL095W, strain BCK1, stronger effect = lower value 1.04 and 0.984 | locus YJL115W, strain asf1, stronger effect = lower value 0.997 | locus YJL129C, strain trk1, stronger effect = lower value 0.952 | locus YJL134W, strain LCB3, stronger effect = lower value 0.998 | locus YJL154C, strain vps35, stronger effect = lower value 0.998 | locus YJL164C, strain tpk1, stronger effect = lower value 1.03 | locus YJL166W, strain qcr8, stronger effect = lower value 1 | locus YJL168C, strain set2, stronger effect = lower value 0.995 | locus YJL187C, strain SWE1 (second series), stronger effect = lower value 1.03 | locus YJL187C, strain SWE1, stronger effect = lower value 1.01 | locus YJR043C, strain POL32, stronger effect = lower value 0.987
